Inconclusive results are not listed. Active and inactive are the calls of the source. Unless noted, calls follow the shape of the dose curve; as a rule, active = well fitted curve in the direction sought with a large enough effect; inconclusive = small, poorly fitted or top-dose-only effect, or another doubt; inactive = no such curve, though single readings can be large; an effect the other way counts as inactive or inconclusive.
Key:
[1] = Cell Viability - Jurkat (AID 426;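 active = dose-dependent loss of cell ATP signal giving a full or clear fitted curve, ranked by lower potency value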; also: potency is read from the fitted curve at half-maximal effect); details: qHTS
Method in brief: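 qHTS, 1536-well; Jurkat E6-1, 5000 cells/well, complete medium; cpd 40 hr, 37 °C; CellTiter-Glo 20 min RT; luminescence. AC50 by Hill fit.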

[2] = Cell Viability - Hek293 (AID 427;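 active = compounds whose dose-response curve shows a full or clear partial loss of cell viability, called from curve shape rather than a numeric limit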;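 also: potency is read from the fitted curve at half-maximal effect; cells exposed to compound for 40 hours at 37 °C before reading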); details: qHTS
Method in brief: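 HEK293 cells in complete medium were exposed to compound for 40 hr at 37 °C, then cellular ATP was read by CellTiter-Glo luminescence. Data were normalized to DMSO (basal) and 100 uM tamoxifen (100% inhibition), and AC50 came from Hill fits.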

[3] = Cell Viability - HepG2 (AID 433; calls by dose curve;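 also: potency is read from the fitted curve at half-maximal effect; potency for ATP loss meaning cytotoxicity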); details: qHTS
Method in brief: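 Cytotoxicity is scored as loss of intracellular ATP in HepG2 cells exposed to compounds for 40 h. Concentration-response curves, normalized to DMSO and 100 uM tamoxifen, give AC50 values.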

[4] = Cell Viability - MRC5 (AID 434; calls by dose curve;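 also: potency is read from the fitted curve at half-maximal effect; potency reflects cytotoxicity seen as loss of intracellular ATP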); details: MRC5 lung fibroblast viability, qHTS
Method in brief: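 MRC5 normal human lung fibroblasts (1500/well) were treated with compounds for 40 hr at 37 °C in complete medium, and viable cells were measured as intracellular ATP by CellTiter-Glo luminescence. AC50 came from Hill fits, normalized to DMSO and 100 uM tamoxifen.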

[5] = Cell Viability - SK-N-SH (AID 435; calls by dose curve;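 also: potency is read from the fitted curve at half-maximal effect; compound exposure lasted 40 h at 37 °C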); details: SK-N-SH neuroblastoma cell viability qHTS
Method in brief: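 Cells seeded at 1500 per well and incubated 5 hr at 37 °C. Compound added, then 40 hr at 37 °C. CellTiter-Glo added, 20 min at room temperature, luminescence read.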

[6] = Cell Viability - N2a (AID 540); details: N2a mouse neuroblastoma cell viability; at 92.2 µM (top of the series);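 also: plate controls were DMSO alone for no effect and tamoxifen control for full effect; nearly all actives have a fitted effect of over 45% in size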
Method in brief: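 Luminescent ATP signal (CellTiter-Glo, 20 min at room temperature) served as the viability read-out after N2a cells were treated with compounds for 40 hours at 37 °C. Concentration-response data were fitted to the Hill equation for AC50.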

[7] = Cell Viability - NIH 3T3 (AID 541); details: NIH 3T3 cell viability, qHTS; activity change, negative = cytotoxicity: at 92.2 µM (top of the series);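 also: plate controls were DMSO alone for no effect and tamoxifen positive control for full effect; nearly all actives have a fitted effect of over 25% in size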
Method in brief: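 Luminescent ATP signal (CellTiter-Glo) served as the viability read-out after NIH 3T3 cells were exposed to compounds over a concentration range for 40 hr at 37 °C. Hill-equation modelling of concentration-response data gave AC50.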

[8] = Cell Viability - HUV-EC-C (AID 542); also: % is scaled to controls: 0 for no effect and ±100 for the full control effect; nearly all actives have a fitted effect of over 35% in size
Method in brief: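 qHTS cytotoxicity: HUV-EC-C, 1000 cells/well, 5 hr settle, compound 40 hr 37 °C, CellTiter-Glo, luminescence. AC50 via Hill equation.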

[9] = Cell Viability - H-4-II-E (AID 543); also: % is scaled to controls: 0 for no effect and ±100 for the full control effect; nearly all actives have a fitted effect of over 35% in size
Method in brief: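 Luminescent ATP signal (CellTiter-Glo) served as the viability read-out, with cytotoxicity seen as a concentration-dependent ATP drop. Cells were treated for 40 hours in complete medium. AC50 values derive from Hill-equation modelling.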

[10] = Cell Viability - SH-SY5Y (AID 544); details: SH-SY5Y neuroblastoma cell viability; viability change, negative = cytotoxic: at 92.2 µM (top of the series); also: nearly all actives have a fitted effect of over 55% in size
Method in brief: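 Luminescent ATP read-out (CellTiter-Glo) measures loss of viable SH-SY5Y neuroblastoma cells after 40 hr compound exposure at 37 °C. AC50 values derive from standard Hill modelling of qHTS concentration-response data.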

[11] = Cell Viability - Renal Proximal Tubule (AID 545); details: renal proximal tubule cells viability; at 91.7 µM (top of the series), primary cells of rat origin unless noted; also: nearly all actives have a fitted effect of over 40% in size
Method in brief: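 Cytotoxicity is scored as a concentration-dependent drop in cellular ATP in primary rat renal proximal tubule cells exposed for 40 hr. AC50 derives from Hill modelling.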

[12] = Cell Viability - Mesenchymal (AID 546);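 also: cells exposed to compound for 40 hours before reading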
Method in brief: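 Normal human renal glomerulus-derived kidney mesenchymal cells, 1000 per well in complete medium, were treated with compounds for 40 hr at 37 °C. Viability was read as intracellular ATP by CellTiter-Glo luminescence; AC50 values came from Hill-equation fits of qHTS concentration-response data.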

[13] = Cellular Toxicity (caspase-3) HepG2 (AID 654);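 also: cells exposed to compound for 16 hours before reading; 0% = DMSO alone and 100% = caspase signal from 100 µM tamoxifen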
Method in brief: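 Cells plated 5 hr at 37 °C, compound added, incubated 16 hr at 37 °C. Caspase-Glo 3/7 reagent followed, 20 min at room temperature, then luminescence read. Activation scored as signal increase; AC50 from Hill fit.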

[14] = Cellular Toxicity (caspase-3) Jurkat (AID 655); details: Jurkat caspase-3 activation, luminescence, DMSO = 0%, tamoxifen = 100%; at 92.2 µM (top of the series);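 also: cells exposed to compound for 16 h at 37 °C before reading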
Method in brief: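 Caspase 3/7 activation is scored as increased luminescence in Jurkat cells cultured with compound for 16 hours in complete medium. AC50 values come from Hill fits of qHTS concentration-response data normalized to DMSO and 100 uM tamoxifen controls.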

[15] = Cellular Toxicity (caspase-3) HUV-EC-C (AID 656)
Method in brief: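 Read-out: luminescence proportional to caspase 3/7 activity, measured 20 min after adding Caspase-Glo 3/7 reagent. Cells (HUV-EC-C) had received compound for 16 hr at 37°C. Increases relative to DMSO and 100 uM tamoxifen gave concentration-response AC50 values.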

[16] = Cellular Toxicity (caspase-3) SHSY5Y (AID 657);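 also: cells exposed to compound for 16 hours at 37 °C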
Method in brief: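 Cells plated and incubated 5 h at 37 °C, dosed over a concentration range, incubated 16 h, then given Caspase-Glo 3/7 reagent for 1 h at room temperature before luminescence reading. Staurosporine (10 uM) defined full stimulation.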

[17] = Cellular Toxicity (caspase-3) BJ (AID 658)
Method in brief: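 Luminescent aminoluciferin-substrate cleavage reports caspase 3/7 activity in normal human BJ fibroblasts after 16 hr compound exposure at 37 °C. Normalized to DMSO (basal) and 10 uM staurosporine (100%); AC50 from Hill fit of concentration-response.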

[18] = Cellular Toxicity (caspase-3) MRC-5 (AID 659)
Method in brief: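 Luminescence from caspase-cleaved aminoluciferin substrate (Caspase-Glo 3/7, 1 hr RT) reports caspase 3/7 activity in MRC-5 lung fibroblasts after 16 hr compound exposure. Normalized to DMSO basal and 10 uM staurosporine as 100%; AC50 from Hill fits.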

[19] = Cellular Toxicity (caspase-3) Mesangial (AID 660);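 also: cells exposed to compound for 16 h before the caspase read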
Method in brief: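 Mesangial cells, 1000/well, 5 h settle at 37 °C; compound 16 h, 37 °C; Caspase-Glo 3/7 reagent 20 min RT; luminescence. Norm.: DMSO = 0%, tamoxifen 100 uM = 100%. AC50, Hill fit.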

[20] = Cellular Toxicity (caspase-3) SK-N-SH (AID 661)
Method in brief: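 Human neuroblastoma SK-N-SH, 1500 cells/well, 5 hr pre-incubation, then compound 16 hr, 37 °C. Caspase-Glo 3/7 reagent, 1 hr RT, luminescence. Norm. to DMSO/10 uM staurosporine; Hill-fit AC50.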

[21] = Cellular Toxicity (caspase-3) H-4-II-E (AID 663);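 also: cells exposed to compound for 16 hr before readout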
Method in brief: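 Luminescence from caspase-cleaved aminoluciferin substrate, read 20 min after reagent addition, reports caspase 3/7 activation in rat H-4-II-E cells after 16 hr compound exposure. Normalized to DMSO (basal) and 100 uM tamoxifen (100%); AC50 from Hill fits.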

[22] = Cellular Toxicity (caspase-3) Hek293 (AID 664);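 also: cells exposed to compound for 16 h at 37 °C before readout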
Method in brief: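 Cells plated, 5 hr at 37 °C; compounds added; 16 hr at 37 °C; Caspase-Glo 3/7 reagent, 20 min RT; luminescence read. Activation expressed relative to DMSO and 100 uM tamoxifen, AC50 by Hill model.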

[23] = Cellular Toxicity (caspase-3) N2a (AID 665); details: N2a cells, luminescence, normalized: DMSO 0%, 10 µM staurosporine 100%; at 92.2 µM (top of the series);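 also: compound exposure lasted 16 h at 37 °C before readout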
Method in brief: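 N2a cells, 1500/well, 5 h settle at 37 °C; cpd 16 h, 37 °C; Caspase-Glo 3/7, 1 h RT; luminescence. Norm: DMSO = 0, 10 uM staurosporine = 100%. AC50, Hill fit.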

CCCCOC(=O)c1ccccc1C(=O)OCCCC
inactive: Potency [1] > 92 µM | Potency [2] > 92 µM | Potency [3] > 92 µM | Potency [4] > 92 µM | Potency [5] > 92 µM | activity change, negative = cytotoxicity [6] -7.34% | activity change, negative = cytotoxicity [7] -3.85% | Potency [8] | Potency [9] | Potency [10] | activity change, negative = cytotoxicity [11] 1.09% [at 91.7 µM] | outcome [12] | outcome [13] | caspase-3 activation [14] -1.56% | outcome [15] | outcome [16] | outcome [17] | outcome [18] | outcome [19] | outcome [20] | outcome [21] | outcome [22] | caspase-3 activation [23] -1.36%

From PubChem BioAssay (NCATS)
